Measurements reported in PubChem BioAssay.
The source made the active and inactive calls.

Experiments:
[1] = test system: Wnt5a (protein binding on small-molecule microarray); test: Wnt5a binders on small-molecule microarray, primary screen, biophysical, 635/667 nm fluorescence (AID 1142); conditions: 635 nm fluorescence, higher = more signal;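 also: fluorescence read at 667 nm with signal to noise per printed feature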
[2] = cell viability in Huh7 cells, primary screen, cytotoxicity control for HCV replication inhibitor project, CellTiter-Glo luminescence, basal, 48 h (AID 1143); conditions: Huh7 HCV replicon, higher = more signal, called active from +8 up or from −8 down;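 also: Huh7 hepatoma cells carrying a hepatitis C replication reporter with no stimulus; test concentration not given here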
[3] = CREB reporter modulators without forskolin, primary screen, cell-based, PC12, CRE-LacZ reporter, unstimulated (AID 1145); conditions: no forskolin, luminescence, 4.5 h, higher = more signal, called active from +8 up or from −8 down
[4] = CREB reporter modulators under forskolin, primary screen, cell-based, PC12, CRE-LacZ reporter, forskolin-stimulated (AID 1146); conditions: luminescence, 4.5 h, higher = more signal, called active from +8 up or from −8 down;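 also: PC12 cells with 6xCRE LacZ reporter stimulated by forskolin 10 µM; beta-galactosidase reporter signal reflecting CREB driven transcription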
[5] = biological target: Streptavidin (Streptomyces avidinii) (UniProt P22629); test: streptavidin binders on small-molecule microarray, primary screen, artefact control for SMM compound annotation, biophysical, 635/667 nm fluorescence (AID 1147); conditions: streptavidin binding, higher = more signal;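 also: signal reflects streptavidin binding to arrayed compounds as a control protein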
Streptavidin (Streptomyces avidinii), sequence (P22629 whole entry, looked up): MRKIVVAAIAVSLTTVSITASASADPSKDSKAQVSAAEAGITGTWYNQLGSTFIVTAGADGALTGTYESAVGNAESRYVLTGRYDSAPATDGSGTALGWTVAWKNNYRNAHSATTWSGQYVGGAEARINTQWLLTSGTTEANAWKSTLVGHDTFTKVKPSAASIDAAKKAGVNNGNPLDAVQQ

[6] = small-molecule binders of probe aInhba, primary screen, biochemical, small-molecule microarray, 635/667 nm fluorescence (AID 1148); conditions: higher = more signal;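 also: score merges 667nm spot fluorescence with signal-to-noise for antibody binding to printed compounds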
Torsin-1A (Homo sapiens) [7] = biological target: Torsin-1A (Homo sapiens) (UniProt O14656); test: torsin A binders from cell lysate, primary screen, small-molecule microarray, wild-type, 635/667 nm (AID 1149); conditions: COS7 hTOR1A-WT lysate, 635 nm fluorescence, higher = more signal
Torsin-1A (Homo sapiens), sequence (O14656 whole entry, looked up): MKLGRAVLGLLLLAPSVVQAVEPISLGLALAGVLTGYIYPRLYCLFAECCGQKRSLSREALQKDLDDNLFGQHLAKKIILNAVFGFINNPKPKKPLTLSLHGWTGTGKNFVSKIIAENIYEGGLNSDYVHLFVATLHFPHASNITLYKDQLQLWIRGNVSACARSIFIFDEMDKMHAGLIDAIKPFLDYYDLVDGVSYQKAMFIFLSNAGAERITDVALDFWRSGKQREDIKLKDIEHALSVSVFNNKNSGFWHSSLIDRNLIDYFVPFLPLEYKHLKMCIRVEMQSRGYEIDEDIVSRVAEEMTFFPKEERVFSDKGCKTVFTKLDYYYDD

Torsin-1A (Homo sapiens) [8] = biological target: Torsin-1A (Homo sapiens) (UniProt O14656); test: small-molecule binders of mutant TOR1A in lysate, primary screen, cell lysate, small-molecule microarray, COS7 lysate, 635/667 nm fluorescence (AID 1150); conditions: COS7 hTOR1A mutant lysate, 635 nm fluorescence, higher = more signal;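 also: score pools 667 nm emission and signal to noise measuring lysate protein binding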
[9] = test system: Sonic hedgehog protein (Shh); test: small-molecule binders of Shh protein, primary screen, biochemical, small-molecule microarray, 635/667 nm fluorescence (AID 1151); conditions: small-molecule microarray binding, 635 nm fluorescence; higher = more signal;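 also: Shh protein binding to compounds spotted on small-molecule microarray slides; score combines spot fluorescence intensity with signal-to-noise across triplicate slides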

## COc1ccc([Si](C)(C)[C@H]2[C@H](CCO)O[C@@]3(C(=O)N(Cc4ccccc4)c4ccc(N5C(=O)c6cccc7cccc5c67)cc43)[C@@H]2C)cc1
[1]
  composite z-score: -0.234
[2]
  z-score: -5.81 (inactive)
[3]
  z-score: 4.04 (inactive)
[4]
  z-score: -1.36 (inactive)
[5]
  composite z-score: -0.3
[6]
  composite z-score: -0.0791
Torsin-1A (Homo sapiens) [7]
  composite z-score: -0.144
Torsin-1A (Homo sapiens) [8]
  composite z-score: 0.0743
[9]
  composite z-score: 0.145

## C=C(COC)/C(=C/C[C@H](OC(C)=O)c1ccc(OCCO)cc1)c1cnc2ccccc2c1
[1]
  composite z-score: 0.248
[2]
  z-score: -0.843 (inactive)
[3]
  z-score: 7.3 (inactive)
[4]
  z-score: -0.862 (inactive)
[5]
  composite z-score: 0.864
[6]
  composite z-score: 0.0082
Torsin-1A (Homo sapiens) [7]
  composite z-score: 0.654
Torsin-1A (Homo sapiens) [8]
  composite z-score: -0.0171
[9]
  composite z-score: 1.99

## CO[C@H]1COC(=O)[C@@H](Cc2ccccc2)NC(=O)[C@@H](C)COC(=O)CC=C[C@@H]1C
[1]
  composite z-score: -0.0866
[2]
  z-score: 0.7 (inactive)
[3]
  z-score: 8.02 (active)
[4]
  z-score: -0.445 (inactive)
[5]
  composite z-score: -0.282
[6]
  composite z-score: -0.263
Torsin-1A (Homo sapiens) [7]
  composite z-score: 0.379
Torsin-1A (Homo sapiens) [8]
  composite z-score: -0.0112
[9]
  composite z-score: 1.02

## CN(C)CCCC[C@@H]1NC(=O)[C@@H]2C[C@H](C(=O)O)[C@H](c3ccc(O)cc3)N2C1=O
[1]
  composite z-score: 0.471
[2]
  z-score: -3.87 (inactive)
[3]
  z-score: 0.415 (inactive)
[4]
  z-score: -0.183 (inactive)
[5]
  composite z-score: 0.0842
[6]
  composite z-score: 0.174
Torsin-1A (Homo sapiens) [7]
  composite z-score: 0.939
Torsin-1A (Homo sapiens) [8]
  composite z-score: 0.395
[9]
  composite z-score: 1.92

## CC(C)(C)OC(=O)CC[C@]1(C(=O)NCCN2CCOCC2)N=C(c2ccc(OCCCO)cc2)O[C@H]1c1ccccc1CN=[N+]=[N-]
[1]
  composite z-score: 0.358
[2]
  z-score: -1.11 (inactive)
[3]
  z-score: 1.57 (inactive)
[4]
  z-score: -1.79 (inactive)
[5]
  composite z-score: 0.225
[6]
  composite z-score: 0.0386
Torsin-1A (Homo sapiens) [7]
  composite z-score: 0.474
Torsin-1A (Homo sapiens) [8]
  composite z-score: 1.06
[9]
  composite z-score: -0.577

## C=CCc1cccc([C@@H]2[C@@H](C)CC[C@H]3C(=O)N4[C@H](c5cccc(CC=C)c5)[C@@H](C)CC[C@H]4C(=O)N23)c1
[1]
  composite z-score: 0.205
[2]
  z-score: -3.75 (inactive)
[3]
  z-score: 3.64 (inactive)
[4]
  z-score: -0.353 (inactive)
[5]
  composite z-score: 0.898
[6]
  composite z-score: 0.0968
Torsin-1A (Homo sapiens) [7]
  composite z-score: 0.392
Torsin-1A (Homo sapiens) [8]
  composite z-score: 0.203
[9]
  composite z-score: 0.946

## COC(=O)C1=CC(c2ccc(CO)cc2)=CC(C2CC2)N(Cc2sc3ccccc3c2Cl)C=C1C(=O)OC (stereo not given)
[1]
  composite z-score: 0.213
[2]
  z-score: -5.35 (inactive)
[3]
  z-score: 0.272 (inactive)
[4]
  z-score: -1.57 (inactive)
[5]
  composite z-score: 2.25
[6]
  composite z-score: 0.23
Torsin-1A (Homo sapiens) [7]
  composite z-score: 0.454
Torsin-1A (Homo sapiens) [8]
  composite z-score: 1.45
[9]
  composite z-score: 0.313

## NC(=O)NCC#Cc1ccc2c(c1)[C@]1(C(=O)N2)[C@H](C(=O)N2CCCCCCC2)[C@H]2C(=O)O[C@H](c3ccccc3)[C@H](c3ccccc3)N2[C@@H]1c1ccccc1OCCO
[1]
  composite z-score: 1.58
[2]
  z-score: -0.481 (inactive)
[3]
  z-score: -0.348 (inactive)
[4]
  z-score: -1.18 (inactive)
[5]
  composite z-score: 3.38
[6]
  composite z-score: 2.01
Torsin-1A (Homo sapiens) [7]
  composite z-score: 1.73
Torsin-1A (Homo sapiens) [8]
  composite z-score: 1.53
[9]
  composite z-score: 0.81

## CCC(=O)[C@]12O[C@@]3([C@@H]4C(=O)OCC[C@@H]41)N(Cc1ccccc1)C(C)=C(C(=O)OC)[C@@H](c1ccccc1)N3C2=O
[1]
  composite z-score: -0.183
[2]
  z-score: -0.596 (inactive)
[3]
  z-score: 1.01 (inactive)
[4]
  z-score: -1.32 (inactive)
[5]
  composite z-score: -0.444
[6]
  composite z-score: -0.0448
Torsin-1A (Homo sapiens) [7]
  composite z-score: -0.453
Torsin-1A (Homo sapiens) [8]
  composite z-score: -0.296
[9]
  composite z-score: 1.16

## COc1cc2c(cc1OC)CN(C(=O)[C@@H]1[C@H]3C(=O)O[C@H](c4ccccc4)[C@H](c4ccccc4)N3[C@H](c3ccccc3OCCO)[C@@]13C(=O)Nc1ccccc13)CC2
[1]
  composite z-score: 0.406
[2]
  z-score: -2.96 (inactive)
[3]
  z-score: 0.769 (inactive)
[4]
  z-score: -1.31 (inactive)
[5]
  composite z-score: 0.0797
[6]
  composite z-score: 0.387
Torsin-1A (Homo sapiens) [7]
  composite z-score: 0.497
Torsin-1A (Homo sapiens) [8]
  composite z-score: 0.701
[9]
  composite z-score: 0.554

## C=CC[C@]1(C(=O)O)N=C(c2ccc(OCCCO)cc2)O[C@H]1c1ccccc1
[1]
  composite z-score: -0.0903
[2]
  z-score: -0.551 (inactive)
[3]
  z-score: 1.38 (inactive)
[4]
  z-score: -1.04 (inactive)
[5]
  composite z-score: 0.0596
[6]
  composite z-score: -0.0471
Torsin-1A (Homo sapiens) [7]
  composite z-score: -0.753
Torsin-1A (Homo sapiens) [8]
  composite z-score: -0.0649
[9]
  composite z-score: -0.712

## COCCOC(=O)N1C(=O)[C@@]2(c3cc(C#CCCO)ccc31)[C@H](C(=O)N1CCCCCCC1)[C@H]1C(=O)O[C@H](c3ccccc3)[C@H](c3ccccc3)N1[C@@H]2c1ccc(O)cc1
[1]
  composite z-score: 0.138
[2]
  z-score: -4.07 (inactive)
[3]
  z-score: -0.815 (inactive)
[4]
  z-score: -1.28 (inactive)
[5]
  composite z-score: 1
[6]
  composite z-score: 0.74
Torsin-1A (Homo sapiens) [7]
  composite z-score: 0.678
Torsin-1A (Homo sapiens) [8]
  composite z-score: 0.922
[9]
  composite z-score: 1.06

## C[C@H]1COC(=O)[C@H](Cc2ccccc2)NC(=O)[C@@H](C)COC(=O)[C@H](Cc2ccccc2)NC1=O
[1]
  composite z-score: 0.226
[2]
  z-score: -2.12 (inactive)
[3]
  z-score: 2.52 (inactive)
[4]
  z-score: -0.837 (inactive)
[5]
  composite z-score: 1.65
[6]
  composite z-score: -0.0523
Torsin-1A (Homo sapiens) [7]
  composite z-score: 1.18
Torsin-1A (Homo sapiens) [8]
  composite z-score: 0.654
[9]
  composite z-score: 1.13

## CC(=O)Nc1ccc([C@H]2[C@H](C)CC[C@H]3C(=O)N4[C@@H](CC[C@@H](C)[C@@H]4c4ccc(NC(C)=O)cc4)C(=O)N32)cc1
[1]
  composite z-score: 0.165
[2]
  z-score: -0.446 (inactive)
[3]
  z-score: 3.09 (inactive)
[4]
  z-score: -0.876 (inactive)
[5]
  composite z-score: 0.627
[6]
  composite z-score: 0.0275
Torsin-1A (Homo sapiens) [7]
  composite z-score: 1.17
Torsin-1A (Homo sapiens) [8]
  composite z-score: 0.283
[9]
  composite z-score: 1.34

## CCCCCCc1nc(C2CC2)c(C)c2c1[Si](C(C)C)(C(C)C)OC2
[1]
  composite z-score: -0.0534
[2]
  z-score: -5.02 (inactive)
[3]
  z-score: 0.236 (inactive)
[4]
  z-score: -0.75 (inactive)
[5]
  composite z-score: -0.0332
[6]
  composite z-score: -0.0494
Torsin-1A (Homo sapiens) [7]
  composite z-score: 0.277
Torsin-1A (Homo sapiens) [8]
  composite z-score: 0.305
[9]
  composite z-score: 0.0027
